{
  "source": "PubChem BioAssay (EPA / NIEHS)",
  "key": {"[1]": {"target": "Estrogen receptor (Homo sapiens) (UniProt P03372)", "sequence (P03372 whole entry, looked up, the tested form may be a part)": "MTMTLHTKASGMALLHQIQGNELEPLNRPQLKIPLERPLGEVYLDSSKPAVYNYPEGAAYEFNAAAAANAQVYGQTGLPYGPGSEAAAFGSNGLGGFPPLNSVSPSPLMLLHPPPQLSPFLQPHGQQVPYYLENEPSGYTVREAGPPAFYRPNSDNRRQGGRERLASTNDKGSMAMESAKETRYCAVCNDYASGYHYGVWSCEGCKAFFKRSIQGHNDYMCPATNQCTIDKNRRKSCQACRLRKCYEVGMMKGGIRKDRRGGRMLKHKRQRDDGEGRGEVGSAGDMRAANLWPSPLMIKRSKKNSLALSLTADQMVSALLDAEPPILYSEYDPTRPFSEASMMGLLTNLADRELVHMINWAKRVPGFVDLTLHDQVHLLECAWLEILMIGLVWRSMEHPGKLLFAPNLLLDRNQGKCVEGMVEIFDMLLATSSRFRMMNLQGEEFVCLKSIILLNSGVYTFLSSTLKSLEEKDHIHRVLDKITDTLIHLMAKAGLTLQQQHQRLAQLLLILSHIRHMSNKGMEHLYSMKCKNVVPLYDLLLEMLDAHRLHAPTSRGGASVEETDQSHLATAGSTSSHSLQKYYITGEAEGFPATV", "assay": "OT_ER_ERaERa_1440: Odyssey Thera (OT) 24-hour HEK293T Protein-Complementation Assay for Estrogen Receptor-alpha/-alpha Homodimer (AID 2283349);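 further: hits raise fluorescence above DMSO for agonists and antagonists alike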", "how_it_was_run": "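HEK293T cells stably expressing the human ER alpha ligand-binding domain (aa 310-547) as a homodimer PCA were dosed for 24 hours. Fluorescence intensity was read by laser scanning cytometry, and gain of signal was fitted relative to DMSO vehicle.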"}, "[2]": {"target": "Estrogen receptor (Homo sapiens) (UniProt P03372)", "assay": "OT_ER_ERaERa_0480: Odyssey Thera (OT) 8-hour HEK293T Protein-Complementation Assay for Estrogen Receptor-alpha/-alpha Homodimer (AID 2283351)", "how_it_was_run": "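Binding reporter in which dimerisation of ERα LBD (aa 310-547) fusions reconstitutes a fluorescent reporter in HEK293T cells. Compounds incubated 8 h; mean fluorescence intensity increase versus DMSO scored.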"}, "[3]": {"target": "T1, Estrogen receptor (Homo sapiens) + Estrogen receptor beta (Homo sapiens) (UniProt P03372+Q92731)", "T1 sequence (P03372 whole entry, looked up)": "as the sequence (P03372 whole entry, looked up, the tested form may be a part) above", "T1 sequence (Q92731 whole entry, looked up)": "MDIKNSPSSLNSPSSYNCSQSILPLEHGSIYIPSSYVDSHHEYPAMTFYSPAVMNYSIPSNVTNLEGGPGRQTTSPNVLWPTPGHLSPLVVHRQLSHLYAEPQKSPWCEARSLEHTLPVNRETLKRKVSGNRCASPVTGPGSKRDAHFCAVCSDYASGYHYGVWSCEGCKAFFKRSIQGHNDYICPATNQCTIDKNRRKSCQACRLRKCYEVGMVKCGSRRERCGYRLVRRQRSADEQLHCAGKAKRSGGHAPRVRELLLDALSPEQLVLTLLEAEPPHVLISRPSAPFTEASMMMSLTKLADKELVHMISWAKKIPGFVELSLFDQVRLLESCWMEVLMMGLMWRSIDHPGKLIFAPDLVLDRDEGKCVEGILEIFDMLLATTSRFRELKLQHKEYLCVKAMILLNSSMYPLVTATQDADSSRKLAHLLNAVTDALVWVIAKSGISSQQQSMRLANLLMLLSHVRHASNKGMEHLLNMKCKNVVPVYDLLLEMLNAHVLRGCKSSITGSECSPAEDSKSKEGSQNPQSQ", "assay": "OT_ER_ERaERb_0480: Odyssey Thera (OT) 8-hour HEK293T Protein-Complementation Assay for Estrogen Receptor-alpha/-beta Heterodimer (AID 2283352)", "how_it_was_run": "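Compound added to HEK293T cells carrying split-reporter-tagged ER-alpha and ER-beta LBDs, incubated 8 hours, then imaged by laser scanning cytometer. Signal rise in nucleus, or nucleus and cytoplasm, over vehicle was fitted in the positive direction.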"}, "[4]": {"target": "T1, Estrogen receptor (Homo sapiens) + Estrogen receptor beta (Homo sapiens)", "assay": "OT_ER_ERaERb_1440: Odyssey Thera (OT) 24-hour HEK293T Protein-Complementation Assay for Estrogen Receptor-alpha/-beta Homodimer (AID 2283356); further: heteromer of ER alpha and ER beta binding domains", "how_it_was_run": "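Stable HEK293T PCA line, ERα LBD 310-547 + ERβ LBD 263-489 fused to reporter fragments; 24 h treatment; fluorescence read by laser scanning cytometry; positive fitting direction relative to DMSO.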"}, "[5]": {"target": "Estrogen receptor beta (Homo sapiens) (UniProt Q92731)", "sequence (Q92731 whole entry, looked up, the tested form may be a part)": "as the sequence (Q92731 whole entry, looked up) above", "assay": "OT_ER_ERbERb_0480: Odyssey Thera (OT) 8-hour HEK293T Protein-Complementation Assay for Estrogen Receptor-beta/-beta Homodimer (AID 2283357)", "how_it_was_run": "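Fluorescence intensity, nuclear for agonists and nuclear plus cytoplasmic for antagonists, was quantified by laser scanning cytometry versus vehicle after 8 h treatment. The cells were HEK293T stably carrying ER beta LBD fragment-complementation partners.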"}, "[6]": {"target": "Estrogen receptor (Homo sapiens) (UniProt P03372)", "assay": "OT_ERa_GFPERaERE_0480: Odyssey Thera (OT) 8-hour HeLa Transcription Induction Assay for Estrogen Receptor (AID 2283381; active means hit-call score of the fitted dose curve at least 0.9, where 1 is the maximum; inactive means score below 0.9)", "how_it_was_run": "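Cells (HeLa) receive compound; after 8 h, reporter fluorescence is imaged and quantified by high-content analysis. Gain-of-signal relative to DMSO gives the endpoint.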"}, "[7]": {"target": "Estrogen receptor (Homo sapiens) (UniProt P03372)", "assay": "OT_ERa_GFPERaERE_0120: Odyssey Thera (OT) 2-hour HeLa Transcription Induction Assay for Estrogen Receptor (AID 2283382)", "how_it_was_run": "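Measures ESR1 pathway reporter gain-of-signal in HeLa cells after a 2-hour treatment, detected as fluorescent protein induction by microscopy, DMSO as baseline.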"}, "[8]": {"target": "Retinoic acid receptor RXR-alpha (Homo sapiens) (UniProt P19793)", "sequence (P19793 whole entry, looked up, the tested form may be a part)": "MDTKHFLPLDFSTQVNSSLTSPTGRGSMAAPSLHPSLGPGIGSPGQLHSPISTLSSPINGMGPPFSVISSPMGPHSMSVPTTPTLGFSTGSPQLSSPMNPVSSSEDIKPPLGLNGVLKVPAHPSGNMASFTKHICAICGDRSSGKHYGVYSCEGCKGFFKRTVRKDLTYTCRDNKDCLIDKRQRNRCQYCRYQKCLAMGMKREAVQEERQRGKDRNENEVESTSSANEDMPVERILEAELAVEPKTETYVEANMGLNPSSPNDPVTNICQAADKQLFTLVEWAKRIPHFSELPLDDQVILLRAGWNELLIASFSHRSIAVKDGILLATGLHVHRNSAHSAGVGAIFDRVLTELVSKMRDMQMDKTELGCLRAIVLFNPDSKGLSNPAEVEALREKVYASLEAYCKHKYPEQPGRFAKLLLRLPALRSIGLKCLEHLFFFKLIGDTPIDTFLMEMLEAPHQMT", "assay": "OT_NURR1_NURR1RXRa_0480: Odyssey Thera (OT) 8-hour HEK293T Protein Complementation Assay for Nurr1/retinoid X receptor (RXR) (AID 2283385)", "how_it_was_run": "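Compounds are applied to HEK293T cells carrying Nurr1 and RXRα linked to reporter fragments. After 8 h, fluorescence intensity reports heterodimer formation, with DMSO as baseline.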"}, "[9]": {"target": "Retinoic acid receptor RXR-alpha (Homo sapiens) (UniProt P19793)", "assay": "OT_NURR1_NURR1RXRa_1440: Odyssey Thera (OT) 24-hour HEK293T Protein Complementation Assay for Nurr1/retinoid X receptor (RXR) (AID 2283386)", "how_it_was_run": "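Measured as fluorescence from a reconstituted split reporter, this 24 h HEK293T complementation assay scores compound-induced gain of Nurr1/RXRα association relative to DMSO.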"}, "[10]": {"target": "Peroxisome proliferator-activated receptor gamma (Homo sapiens) (UniProt P37231)", "sequence (P37231 whole entry, looked up, the tested form may be a part)": "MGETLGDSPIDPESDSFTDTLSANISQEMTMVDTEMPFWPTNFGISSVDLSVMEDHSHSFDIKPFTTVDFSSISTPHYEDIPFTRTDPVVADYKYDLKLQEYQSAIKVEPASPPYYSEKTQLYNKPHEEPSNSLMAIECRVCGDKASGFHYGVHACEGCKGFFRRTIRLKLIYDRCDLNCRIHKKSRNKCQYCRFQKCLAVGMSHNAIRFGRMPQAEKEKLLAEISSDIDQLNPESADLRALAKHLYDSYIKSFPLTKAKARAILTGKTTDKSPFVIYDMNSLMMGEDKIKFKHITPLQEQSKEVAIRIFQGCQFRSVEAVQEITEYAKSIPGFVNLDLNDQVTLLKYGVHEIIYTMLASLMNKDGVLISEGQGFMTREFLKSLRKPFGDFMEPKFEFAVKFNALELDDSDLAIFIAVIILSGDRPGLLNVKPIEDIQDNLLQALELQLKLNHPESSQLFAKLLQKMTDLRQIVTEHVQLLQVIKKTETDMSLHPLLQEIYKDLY", "assay": "OT_PPARg_PPARgSRC1_0480: Odyssey Thera (OT) 8-hour Protein-Complementation Assay for Peroxisome Proliferator-activated Receptor Gamma / SRC-1 Co-activator (AID 2283387)", "how_it_was_run": "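HEK293T transiently transfected with PPARg and SRC-1 fused to Venus YFP fragments, compounds 8 h at 37C. Fixed, Draq5-stained cells imaged; nuclear/cytoplasmic 488 nm fluorescence ratio over at least 350 cells per image; gain fitted versus DMSO.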"}, "[11]": {"target": "Peroxisome proliferator-activated receptor gamma (Homo sapiens) (UniProt P37231)", "assay": "OT_PPARg_PPARgSRC1_1440: Odyssey Thera (OT) 24-hour Protein-Complementation Assay for Peroxisome Proliferator-activated Receptor Gamma/ SRC-1 Co-activator (AID 2283388)", "how_it_was_run": "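Protein-fragment complementation between PPARg and coactivator SRC-1 was measured by fluorescence imaging in transiently transfected HEK293T cells after 24 h treatment. Signal was quantified as N/C ratio in the 488 nm channel, with DMSO as negative control.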"}, "[12]": {"read-out": "Fatty acid synthase (Homo sapiens) (UniProt P49327)", "assay": "LTEA_HepaRG_FASN: Life Technologies and Expression Analysis (LTEA) Assay for Fatty Acid Synthase (FASN) using HepaRG (AID 2283448; active means hit-call score of the fitted dose curve at least 0.9, where 1 is the maximum; inactive means score below 0.9)", "details": "mRNA level, 48 h; actives raise or lower the signal", "how_it_was_run": "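Transcript-level assay: HepaRG liver cells are treated for 48 h across an eight-point range topping at 100 uM, and FASN mRNA, normalized to three housekeeping genes, is compared with DMSO controls in both directions.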"}, "[13]": {"read-out": "Cyclin D2 (CCND2), CCND2 (gene 894)", "assay": "LTEA_HepaRG_CCND2: Life Technologies and Expression Analysis (LTEA) Assay for Cyclin D2 (CCND2) using HepaRG (AID 2283449; active means hit-call score of the fitted dose curve at least 0.9, where 1 is the maximum; inactive means score below 0.9)", "details": "mRNA level, 48 h; actives raise or lower the signal", "how_it_was_run": "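Chemicals in 0.5% DMSO, eight half-log concentrations from 100 uM top, were applied in duplicate for 48 h to human HepaRG cells in serum-free induction medium. CCND2 mRNA by TaqMan qRT-PCR, normalised to ACTB/GAPDH/POLR2A; bidirectional fit versus DMSO.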"}, "[14]": {"read-out": "Cyclin Dependent Kinase Inhibitor 1A (CDKN1A), CDKN1A (gene 1026)", "assay": "LTEA_HepaRG_CDKN1A: Life Technologies and Expression Analysis (LTEA) Assay for Cyclin Dependent Kinase Inhibitor 1A (CDKN1A) using HepaRG (AID 2283450; active means hit-call score of the fitted dose curve at least 0.9, where 1 is the maximum; inactive means score below 0.9)", "details": "mRNA level, 48 h; actives raise or lower the signal", "how_it_was_run": "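Read-out is CDKN1A mRNA by TaqMan qRT-PCR, normalized to three housekeeping genes and fitted in both directions against the DMSO baseline. Human HepaRG cells were treated 48 h with test chemicals up to 100 uM in half-log steps, 0.5% DMSO.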"}, "[15]": {"read-out": "Cyclin D1 (CCND1), CCND1 (gene 595)", "assay": "LTEA_HepaRG_CCND1: Life Technologies and Expression Analysis (LTEA) Assay for Cyclin D1 (CCND1) using HepaRG (AID 2283451; active means hit-call score of the fitted dose curve at least 0.9, where 1 is the maximum; inactive means score below 0.9)", "details": "mRNA level, 48 h; actives raise or lower the signal", "how_it_was_run": "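HepaRG plated 48 h, medium switched to serum-free induction medium, chemicals added in duplicate (top 100 uM, half-log steps, 0.5% DMSO) for 48 h, cells lysed, RNA measured by TaqMan qRT-PCR.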"}, "[16]": {"read-out": "catalase (CAT), CAT (gene 847)", "assay": "LTEA_HepaRG_CAT: Life Technologies and Expression Analysis (LTEA) Assay for catalase (CAT) using HepaRG (AID 2283452; active means hit-call score of the fitted dose curve at least 0.9, where 1 is the maximum; inactive means score below 0.9)", "details": "mRNA level, 48 h; actives raise or lower the signal", "how_it_was_run": "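HepaRG cells in serum-free induction medium, 0.5% DMSO vehicle, exposed 48 h in duplicate over 8 half-log concentrations from 100 uM. CAT mRNA measured by qRT-PCR, normalized to ACTB, GAPDH, POLR2A; bidirectional fit versus DMSO.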"}, "[17]": {"read-out": "flavin-containing dimethylaniline monooxygenases 3 (FMO3), FMO3 (gene 2328)", "assay": "LTEA_HepaRG_FMO3: Life Technologies and Expression Analysis (LTEA) Assay for flavin-containing dimethylaniline monooxygenases 3 (FMO3) using HepaRG (AID 2283453; active means hit-call score of the fitted dose curve at least 0.9, where 1 is the maximum; inactive means score below 0.9)", "details": "mRNA level, 48 h; actives raise or lower the signal", "how_it_was_run": "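HepaRG, 48 h exposure, 8-pt half-log series from 100 uM, 0.5% DMSO vehicle, duplicates; FMO3 transcript by Fluidigm TaqMan qRT-PCR, housekeeping-normalized; gain/loss fit vs DMSO.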"}, "[18]": {"read-out": "Cytochrome P450 (CYP1A1), CYP1A1 (gene 1543)", "assay": "LTEA_HepaRG_CYP1A1: Life Technologies and Expression Analysis (LTEA) Assay for Cytochrome P450 (CYP1A1) using HepaRG (AID 2283454; active means hit-call score of the fitted dose curve at least 0.9, where 1 is the maximum; inactive means score below 0.9)", "details": "mRNA level, 48 h; actives raise or lower the signal", "how_it_was_run": "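HepaRG, 48 h post-plating switched to serum-free induction medium; 8-pt conc-response (top 100 uM, half-log, 0.5% DMSO), duplicates, 48 h. Lysis in RLT, TaqMan qRT-PCR for CYP1A1; gain or loss vs DMSO.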"}},
  "note": "Inconclusive results are not listed. Calls of active or inactive are those of the source. How the source made its calls, unless noted: active means hit-call score of the fitted dose curve at least 0.9, where 1 is the maximum; inconclusive means response in the unintended direction; inactive means score below 0.9.",
  "data": [
    {"molecule": "c1cc[n+]2c(c1)-c1cccc[n+]1CC2", "values": [
      {"measurement": "outcome", "setting": "[1]", "result": "inactive"},
      {"measurement": "outcome", "setting": "[2]", "result": "inactive"},
      {"measurement": "outcome", "setting": "[3]", "result": "inactive"},
      {"measurement": "outcome", "setting": "[4]", "result": "inactive"},
      {"measurement": "outcome", "setting": "[5]", "result": "inactive"},
      {"measurement": "outcome", "setting": "[6]", "result": "inactive"},
      {"measurement": "outcome", "setting": "[7]", "result": "inactive"},
      {"measurement": "outcome", "setting": "[8]", "result": "inactive"},
      {"measurement": "outcome", "setting": "[9]", "result": "inactive"},
      {"measurement": "outcome", "setting": "[10]", "result": "inactive"},
      {"measurement": "outcome", "setting": "[11]", "result": "inactive"},
      {"measurement": "outcome", "setting": "[12]", "result": "inactive"},
      {"measurement": "outcome", "setting": "[13]", "result": "inactive"},
      {"measurement": "outcome", "setting": "[14]", "result": "inactive"},
      {"measurement": "outcome", "setting": "[15]", "result": "inactive"},
      {"measurement": "outcome", "setting": "[16]", "result": "inactive"},
      {"measurement": "outcome", "setting": "[17]", "result": "inactive"},
      {"measurement": "AC50", "setting": "[18]", "result": "22.4 µM (active)"}
    ]}
  ]
}
